Source: PubChem
DNMT1 block = human DNMT1 methyltransferase inhibitors, primary screen, biochemical, molecular beacon, fluorescence, HinP1I cleavage, uHTS; 360,000 compounds, 0.83% hits; DNA (cytosine-5)-methyltransferase 1 (Homo sapiens), P26358; AID 588458, 2011; inhibition (reported as % activation of signal), % at 10 µM; in the data active = inhibition above about 50%
MBD2 DNA inh = inhibitors of MBD2 binding to methylated DNA, primary screen, biochemical, TR-FRET, DNA-binding domain, human; Methyl-CpG-binding domain protein 2 (Homo sapiens), Q9UBB5; MBD2 binding to methylated oligonucleotide; inhibition, % at 4.4 µM; 370,000 compounds, 0.31% hits; AID 686964, 2013; in the data active = inhibition above about 13%
PG9 Ab binder = binders of HIV-1 gp120 antibody PG9, primary screen, biochemical, TR-FRET. HIV-1 gp120 / PG9 antibody interaction. TR-FRET gp120-PG9 antibody binding. inhibition, % at 6.7 µM. 360,000 compounds, 0.43% hits; in the data active = inhibition above about 8.5%
LEDGF integ inh = blockers of LEDGF/p75-dependent integrase strand transfer – biochemical, TR-FRET, high throughput, primary screen. TR-FRET IN-LEDGF/p75 DNA integration, Eu/Cy5. 370,000 compounds, 0.64% hits. HIV-1 integrase (with human LEDGF/p75). inhibition, % at 3.7 µM. AID 743269, 2014;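 active = inhibition above the screen-wide mean plus 3 SD, cut at about 13% in these data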;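 note: signal is the Cy5 over europium emission ratio at 671 and 618 nm; 0% = plate median of compound wells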
UHRF1 MBD2 ctr = UHRF1 methylated DNA binding inhibitors, primary screen, counter-screen for MBD2 inhibitor project, biochemical, TR-FRET, human UHRF1, single concentration. UHRF1 binding to methylated oligo. 370,000 compounds, 0.75% hits. inhibition, % at 4.4 µM; in the data active = inhibition above about 21%;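 note: UHRF1 SRA domain binding a hemimethylated CpG hairpin DNA probe; 0% = median of test compound wells and 100% = reference inhibitor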
Target sequence (Q96T88 whole entry, looked up, the tested form may be a part): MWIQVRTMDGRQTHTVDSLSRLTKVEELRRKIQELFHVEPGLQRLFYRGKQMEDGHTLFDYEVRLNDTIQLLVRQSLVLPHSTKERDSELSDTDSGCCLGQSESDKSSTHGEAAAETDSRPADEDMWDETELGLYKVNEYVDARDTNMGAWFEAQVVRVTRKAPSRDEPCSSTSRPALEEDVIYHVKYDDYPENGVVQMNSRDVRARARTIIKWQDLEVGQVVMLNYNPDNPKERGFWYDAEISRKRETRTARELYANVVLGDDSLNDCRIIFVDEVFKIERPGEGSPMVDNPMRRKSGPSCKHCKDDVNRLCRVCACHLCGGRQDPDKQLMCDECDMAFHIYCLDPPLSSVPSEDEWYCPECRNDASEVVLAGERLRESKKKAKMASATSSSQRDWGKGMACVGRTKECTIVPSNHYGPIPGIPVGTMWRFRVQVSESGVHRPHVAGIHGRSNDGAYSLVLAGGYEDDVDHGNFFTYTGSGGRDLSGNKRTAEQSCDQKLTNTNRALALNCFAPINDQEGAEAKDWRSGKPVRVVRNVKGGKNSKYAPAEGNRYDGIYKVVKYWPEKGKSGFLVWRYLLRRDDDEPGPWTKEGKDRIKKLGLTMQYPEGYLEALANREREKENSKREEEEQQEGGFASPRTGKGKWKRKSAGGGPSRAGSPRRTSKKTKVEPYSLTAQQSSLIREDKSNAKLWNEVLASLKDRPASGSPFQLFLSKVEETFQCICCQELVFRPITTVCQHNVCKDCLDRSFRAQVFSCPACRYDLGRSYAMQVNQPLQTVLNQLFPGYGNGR
rCAG binder = binders of r(CAG) RNA repeats, primary screen, biochemical, fluorescence; r(CAG) RNA repeat, TO-PRO-1 dye displacement fluorescence; inhibition, % at 3 µM; 370,000 compounds, 1.3% hits; AID 651821, 2012;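 active = inhibition above the plate cutoff, the mean of all test compounds on that plate plus 3 SD, cut at about 35% in these data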;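 note: 0% = DMSO alone and 100% = 100 µM mitoxantrone as full dye displacement; higher means more dye released from RNA so lower well fluorescence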
IN multimer up = HIV-1 IN multimer formation enhancers, counter-screen for LEDGF/p75 integration inhibitor project, biochemical, TR-FRET; 2,000 compounds, 17% hits; AID 1053131, 2014; shares compounds with LEDGF integ inh; TR-FRET HIV-1 integrase multimerization; activation, % at 7.7 µM; in the data active = activation above about 8.9%
TRFRET interf = TR-FRET optical interference artefacts, confirmation, artefact control for LEDGF/p75-dependent integration inhibitor project, biochemical, HIV-1 IN multimerization. inhibition, % at 7.7 µM. TR-FRET optical interference counterscreen. shares compounds with LEDGF integ inh. 2,000 tested, under 10 active. AID 1053135, 2014;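 active = inhibition above the mean over all tested compounds plus 3 SD, which no compound reached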;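 note: 0% = integrase with antibodies and DMSO and 100% = antibodies without integrase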
IN-LEDGF confirm = inhibitors of HIV-1 IN-LEDGF/p75 DNA integration, confirmation, biochemical, TR-FRET | shares compounds with LEDGF integ inh | 2,000 compounds, 36% hits | inhibition, % at 3.7 µM | AID 1053136, 2014 | TR-FRET LEDGF/p75-dependent HIV-1 integration; in the data active = inhibition above about 14%
The depositor's hits bear a star; x = no result shown. A selection: hits, their analogues and other compounds. The true share with any hit is near 3.5%.

SMILES	DNMT1 block	MBD2 DNA inh	PG9 Ab binder	LEDGF integ inh	UHRF1 MBD2 ctr	rCAG binder	IN multimer up	TRFRET interf	IN-LEDGF confirm
COc1cccc(-n2c(SCC(=O)NC3CC3)nc3ccccc3c2=O)c1	1.8	2.2	-1.8	2.1	-0.3	6.2	x	x	x
CCN(CC)C(=O)CC[C@@H]1CC[C@]2(CCCN(C(=O)c3cccnc3)C2)O1	x	2.6	x	4.0	-2.2	-0.6	x	x	x
O=C(Nc1ccccc1Br)c1ccc2nccnc2c1	0.3	-4.7	-0.6	5.2	-5.8	1.9	x	x	x
Cc1oc(-c2ccc(Cl)cc2)nc1CS(=O)CC(=O)NCCCN1CCOCC1 (configuration not stated)	-2.8	1.1	-2.7	17.6*	1.6	0.0	-0.3	1.6	-7.2
CCOc1cc(/C=C2\C(=O)N(c3ccc(C(N)=O)cc3)N=C2C)ccc1OC(=O)c1cccs1	30.2	x	x	x	x	x	x	x	x
O=C(OC1CC2CC1[C@H]1CCCCN1C2=O)N1CCC(c2ccccc2)CC1 (some centres not stated)	x	1.4	0.4	23.2*	4.3	3.8	0.0	-0.1	0.7
O=C(NCCCO)c1ccc(CSc2nc3ccccc3[nH]2)cc1	0.0	4.7	-1.7	17.0*	1.1	0.7	-0.1	0.3	-4.6
Cc1cc(O)c(N=Cc2cc3c(cc2[N+](=O)[O-])OCO3)cc1C	-7.0	-1.8	-6.2	18.8*	0.4	6.9	6.0	-30.3	5.6
COc1cccc(-c2cc(=O)[nH][nH]2)c1	-9.6	-0.5	-4.0	20.8*	6.7	0.8	4.2	-21.0	8.3
CCOC(=O)[C@]12CCCC=C1N(Cc1ccccc1)C(=O)[C@H](CC(=O)N1CCCCCC1)C2	x	0.1	-2.0	22.9*	2.1	-1.7	2.4	-12.1	-9.6
Oc1ccc(Br)cc1C=Nc1ccc(Cl)cc1	0.8	-5.1	0.1	3.2	-3.1	-0.4	x	x	x
O=c1cc(-c2ccc(O)c(O)c2)oc2cc(O)c(C3OC(CO)C(O)C(O)C3O)c(O)c12 (configuration not stated)	12.2	-7.1	-4.9	46.0*	-3.6	4.9	73.2*	-368.7	90.6*
CC(C)(C)Cc1c(-c2ccc(Cl)cc2)nc2ccc(Br)cn12	9.3	0.8	0.1	-0.8	11.3	1.3	x	x	x
Cc1ccc(S(=O)(=O)N2CCN(C(=O)COC(=O)CCc3ccccc3)CC2)c(C)c1	-0.3	7.0	1.2	-2.9	12.9	-0.2	x	x	x
O=C(CSc1nc2ccccc2o1)N/N=C/c1ccc(O)c(O)c1	1.9	-3.0	-2.2	16.5*	3.8	13.8	62.2*	-221.5	72.9*
COc1ccc(CCC[C@H](CCC(=O)N(c2ccccc2)c2ccccc2)CCc2ccccc2)cc1	x	-3.4	x	-2.6	0.9	3.0	x	x	x
CCC(CC)C(=O)N(C)c1c(C)nc2c(OCc3ccc(C#N)cc3)cccn12	-5.4	-1.5	2.5	14.7*	-1.0	-1.5	-1.8	9.0	-6.8
CC(C)NC(=O)N(C)C[C@@H]1Oc2ccc(NC(=O)Nc3ccc(C(F)(F)F)cc3)cc2CC(=O)N([C@H](C)CO)C[C@@H]1C	-7.1	1.6	1.0	13.9*	-1.5	-1.9	0.3	-1.6	-4.1
CCOc1ccc(C(=O)N/N=C(/C)C2C(=O)c3ccccc3C2=O)cc1	-13.2	1.3	-4.2	2.2	6.3	6.5	x	x	x
CCOC(=O)c1c2c(n(Cc3ccccc3)c1C)C(=O)C(=O)c1ccccc1-2	93.1*	-9.4	-2.7	17.0*	1.6	7.5	2.5	-8.8	72.4*
Cc1nonc1N1CCN(Cc2cn[nH]c2-c2ccc3c(c2)OCO3)CC1	1.0	2.7	-1.1	53.3*	0.8	-4.8	-0.4	2.1	-0.4
COC(=O)C(C)N(C(=O)c1cccc2ccccc12)c1c(C)cccc1C (configuration not stated)	-1.3	3.0	0.3	77.7*	-1.0	-5.3	1.7	-6.1	0.7
CCC1C(=O)NCCN1C(=O)c1cccc(OC2CCN(S(=O)(=O)N(C)C)CC2)c1 (configuration not stated)	1.1	4.2	2.2	3.7	-0.1	0.5	x	x	x
C[C@H]1C(C(=O)N(C)C2CCCCC2)=Cc2c(n(-c3ccc(F)cc3)c(=O)n2CCCOc2ccccc2)C=C1c1ccccc1	x	3.7	0.2	44.4*	0.6	12.1	0.0	-1.2	16.9*
Brc1ccc(-c2nn3c(-c4ccccn4)nnc3s2)o1	8.0	-1.1	-3.4	4.7	-1.9	12.1	x	x	x
SMILES	DNMT1 block	MBD2 DNA inh	PG9 Ab binder	LEDGF integ inh	UHRF1 MBD2 ctr	rCAG binder	IN multimer up	TRFRET interf	IN-LEDGF confirm
COc1cc(NC(C)CCCN)c2ncccc2c1 (configuration not stated)	-19.1	-11.6	-2.4	34.8*	3.0	8.6	1.6	-8.2	31.3*
CCn1c(SCC(=O)Nc2cc(OC)ccc2OC)nc2c(c1=O)SCC2	1.2	-0.5	-1.8	0.5	-4.3	-1.6	x	x	x
O=C(COC(=O)c1cc(S(=O)(=O)N2CCCC2)ccc1O)Nc1ccc(S(=O)(=O)N2CCOCC2)cc1	-0.4	-1.0	-0.9	-0.8	2.5	26.8	x	x	x
Cn1nc(-c2ccc(Cl)cc2)cc1NC(=O)Nc1ccccc1	-5.9	2.5	0.6	-1.8	-1.8	14.7	x	x	x
O=C(O)c1cccc(NC(=O)c2ccccc2NC(=O)c2ccccc2F)c1	1.6	-1.1	0.6	5.7	-3.0	7.6	x	x	x
COc1ccc(NC(=O)CCC(=O)c2ccc(-c3ccccc3)cc2)cc1	8.4	-4.6	3.8	-8.1	0.6	7.0	x	x	x
COC(=O)C1=C(CCc2ccccc2)NC(=O)NC1c1ccc(Br)cc1 (configuration not stated)	1.9	-1.8	0.0	-2.5	1.1	0.4	x	x	x
O=CN(CCNc1ccccc1)c1ccccc1	-3.0	0.7	0.5	-3.1	0.7	-0.4	x	x	x
